From PubChem BioAssay (NCATS)
Records with an inconclusive call do not appear. Calls of active or inactive are those of the source. Calls come from the whole dose curve; as a rule, active = well fitted inhibition curve with a large enough effect; inconclusive = small, poorly fitted or top-dose-only effect; inactive = flat fitted curve, though single readings scatter.

Tests used:
Assay in all cases: qHTS profiling for inhibitors of Plasmodium falciparum proliferation (AID 504749); note: nearly all actives have a fitted effect of over 60% in size
Details in all cases: P. falciparum in erythrocytes, SYBR Green DNA, 72 h; series mostly up to 28.7 µM
CP201 = system: CP201
Summary of the method: (§1)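 Infected RBCs, 0.3% parasitemia/2.5% Hct final; cpd 72 h, 37 C, 5% CO2; lysis buffer with saponin/triton/SYBR Green I, o/n RT dark; FI 485/535; norm. to artemisinin (0.29 uM) and DMSO.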

CP250 = system: CP250
Summary of the method: as §1

CP256 = system: CP256
Summary of the method: as §1

CP260 = system: CP260
Summary of the method: as §1

CP325 = system: CP325
Summary of the method: as §1

CP329 = system: CP329
Summary of the method: as §1

CP335 = system: CP335
Summary of the method: as §1

ICS = system: ICS
Summary of the method: as §1

P93_24 = system: P93_24
Summary of the method: as §1

PC15 = system: PC15
Summary of the method: as §1

PC26 = system: PC26
Summary of the method: as §1

TAB109 = system: TAB109
Summary of the method: as §1

CP215 = system: CP215
Summary of the method: as §1

CP297 = system: CP297
Summary of the method: as §1

CP315 = system: CP315
Summary of the method: as §1

DIV14 = system: DIV14
Summary of the method: as §1

DIV17 = system: DIV17
Summary of the method: as §1

FAB9 = system: FAB9
Summary of the method: as §1

JCK = system: JCK
Summary of the method: as §1

PC49 = system: PC49
Summary of the method: as §1

Measured: Potency
Potency is the fitted concentration of half-maximal effect.

C[C@]12C=CC(=O)N[C@@H]1CC[C@@H]1C2CC[C@]2(C)C(C(=O)Nc3cc(C(F)(F)F)ccc3C(F)(F)F)CC[C@@H]12 (stereo partly specified)
inactive: CP201 | CP250 | CP256 | CP325 | CP329 | P93_24 | PC15 | PC26 | TAB109
active: CP260 5.01 µM | CP335 3.79 µM | ICS 3.16 µM

C=C(CC[C@@H](C)[C@H]1CCC2[C@]1(C)CC[C@]13C[C@@]14CCC(OC(=O)/C=C/c1ccc(O)c(OC)c1)C(C)(C)[C@@H]4CC[C@@]23C)C(C)C (stereo partly specified)
inactive: all assays above

Nc1nc(/C(=C/CC(=O)O)C(=O)NC2C(=O)N3C(C(=O)O)=CCSC23)cs1 (stereo unspecified)
inactive: all assays above

CCC(C(=O)C(C)C(O)C(C)CCc1ccc(C)c(O)c1C(=O)O)C1OC(CC)(C2CC[C@@](O)(CC)C(C)O2)CC1C (stereo partly specified)
active: CP201 1.07 µM | CP215 0.849 µM | CP250 1 µM | CP256 1 µM | CP260 0.631 µM | CP297 0.601 µM | CP315 0.849 µM | CP325 0.953 µM | CP329 0.757 µM | CP335 0.426 µM | DIV14 0.953 µM | DIV17 0.849 µM | FAB9 2 µM | ICS 0.631 µM | JCK 8.91 µM | P93_24 0.794 µM | PC15 1.41 µM | PC26 0.849 µM | PC49 2 µM | TAB109 0.891 µM

C[N+]12CCCC[C@@H]1CCC(=C(c1cccs1)c1cccs1)C2 (stereo partly specified)
active: CP215 15.1 µM | CP260 11.2 µM | CP335 12 µM | DIV14 6.75 µM | DIV17 10.7 µM | FAB9 11.2 µM | JCK 10 µM | P93_24 7.94 µM | PC26 15.1 µM | PC49 10 µM | TAB109 2.51 µM

C/C(=C(/CCO)SS/C(CCO)=C(\C)N(C=O)Cc1cnc(C)nc1N)N(C=O)Cc1cnc(C)nc1N
not listed: CP260 | TAB109
inactive: all other assays above

COc1ccc(S(=O)(=O)N2c3ccc(Cl)cc3[C@](O)(c3ccccc3Cl)[C@@H]2C(=O)N2CCC[C@H]2C(N)=O)cc1OC
active: ICS 10 µM
not listed: CP260 | CP335 | P93_24 | PC15 | PC26 | DIV14 | DIV17
inactive: all other assays above

C=C[C@@]1(C)C[C@H](OC(=O)CSC(C)(C)CNC(=O)[C@@H](N)C(C)C)[C@@]2(C)C(C)CC[C@@]3(CCC(=O)[C@@H]32)[C@H](C)[C@H]1O (stereo partly specified)
active: CP215 1.69 µM | CP256 0.316 µM | CP260 3.98 µM | CP297 2.39 µM | CP315 2.69 µM | CP325 0.213 µM | CP329 0.601 µM | CP335 1.2 µM | DIV14 6.01 µM | DIV17 7.57 µM | ICS 2.82 µM | P93_24 0.501 µM | PC26 6.01 µM | TAB109 0.891 µM

Clc1ccc(CS[C@@H](Cn2ccnc2)c2ccc(Cl)cc2Cl)cc1
active: CP297 3.22 µM | CP335 1.28 µM | DIV14 5.1 µM | DIV17 5.1 µM | ICS 0.891 µM | P93_24 1.26 µM | PC15 3.55 µM | TAB109 3.55 µM

O=C(O)C(O)c1ccccc1 (stereo unspecified)
not listed: CP256
inactive: all other assays above

C[C@]12CC[C@@H]3c4ccc(O)cc4C[C@@H](CCCCCCCCCS(=O)CCCC(F)(F)C(F)(F)F)C3[C@@H]1CC[C@@H]2O (stereo partly specified)
inactive: CP315
active: CP260 8.91 µM | CP297 4.26 µM | CP335 13.5 µM | DIV14 3.01 µM | DIV17 4.78 µM | FAB9 8.91 µM | ICS 2 µM | JCK 17.8 µM | P93_24 2.24 µM | PC15 11.2 µM | PC26 3.38 µM | TAB109 10 µM

CCC(=O)O[C@]1(C(=O)CCl)[C@@H](C)CC2C3C[C@H](F)C4=CC(=O)C=CC4(C)[C@@]3(F)C(O)CC21C (stereo partly specified)
inactive: FAB9
active: CP215 10.7 µM | CP250 12.6 µM | CP256 11.2 µM | CP260 11.2 µM | CP297 10.7 µM | CP325 16.9 µM | CP329 15.1 µM | CP335 10.7 µM | DIV14 4.26 µM | DIV17 4.26 µM | ICS 2.82 µM | P93_24 10 µM | PC15 8.91 µM | PC26 12 µM | TAB109 5.01 µM

Nc1ncn(C2C[C@H](O)[C@@H](CO)O2)c(=O)n1 (stereo partly specified)
not listed: CP215 | CP297
inactive: all other assays above

Cc1cc2nc3c(=O)[nH]c(=O)nc-3n(CC(O)C(O)C(O)COP(=O)(O)O)c2cc1C (stereo unspecified)
not listed: DIV14
inactive: all other assays above

Cn1cc(C(=O)[C@@H]2CCc3[nH]cnc3C2)c2ccccc21
inactive: all assays above

C[C@@H]1CC2C3CCC4=CC(=O)C=C[C@]4(C)[C@@]3(F)[C@@H](O)C[C@]2(C)[C@@]1(O)C(=O)COC(=O)c1cccc(S(=O)(=O)O)c1 (stereo partly specified)
inactive: all assays above
